Test [1] can be described thus: qHTS assay for small molecules that induce genotoxicity in human embryonic kidney cells expressing luciferase-tagged ATAD5 (AID 651632). Also: nearly all actives have a fitted effect of over 15% in size. The procedure, abridged: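 ATAD5-luc HEK293T, 2,000 cells/well; cpd or DMSO pin-transferred; 16 hr, 37C/5% CO2; Amplite 30 min RT; luminescence.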
A short description of test [2]: qHTS assay for small molecule agonists of the p53 signaling pathway - cell viability (AID 651633; calls by dose curve;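 also: p53RE-bla HCT reporter cells with a stable beta-lactamase p53 reporter; series mostly up to about 83 µM; nearly all actives have a fitted effect of over 30% in size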). The procedure, abridged:
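p53RE-bla cells were treated with compound for 16 hours at 37 C. Cytotoxicity was then measured as CellTiter-Glo luminescence after 30 min at room temperature.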
A general note: Quantitative high-throughput screening tests each substance at several concentrations.

The nature of test [3]: qHTS assay for small molecules that induce genotoxicity in human embryonic kidney cells expressing luciferase-tagged ATAD5 - cell viability (AID 651634; calls by dose curve; also: nearly all actives have a fitted effect of over 25% in size; also: potency is read from the fitted curve at half-maximal effect). The gist of the method: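 Fluorescence from CellTiter-Fluor, reporting protease activity within live cells, served as the viability read-out. HEK293T cells carrying luciferase-tagged ATAD5 had been treated with compound for 15.5 hr at 37C.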

The nature of test [4]: qHTS assay for small molecule disruptors of the mitochondrial membrane potential - cell viability (AID 720634; calls by dose curve;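 also: human HepG2 liver cancer cells; series mostly up to about 83 µM; nearly all actives have a fitted effect of over 20% in size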). The procedure, abridged: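 Cells: HepG2, 2,000/well, attached overnight. Compound 1 hr, 37 C/5% CO2. +m-MPI dye, +CellTiter-Glo 30 min RT. Readout: luminescence (ATP).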
A short description of test [5]: qHTS assay for small molecule disruptors of the mitochondrial membrane potential (AID 720635). The procedure, abridged:
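HepG2 cells exposed to compound 1 hr at 37C, then Mito-MPS dye 30 min. Ratio read of aggregate (540/590 nm) versus monomer (490/535 nm) fluorescence.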

Test [6] in a line: qHTS assay to test for compound auto fluorescence at 590 nm (red) in HepG2 cells (AID 720674). The procedure, abridged:
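HepG2 cells, 2,000 per well in MEM with 10% FBS, attached overnight at 37 C, then got 23 nL compound or DMSO. After 1 hr at 37 C, 5% CO2, red fluorescence was read at 540/590 nm against Rose Bengal sodium as reference.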

Test [7] is described as follows: qHTS assay to test for compound auto fluorescence at 535 nm (green) in HepG2 cells (AID 720675).
Test [8] in a line: qHTS assay to test for compound auto fluorescence at 460 nm (blue) in HEK293 cells (AID 720678). The procedure, abridged:
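HEK293, 2,000 cells/well, 10% dialyzed FBS; attach 4-5 hr 37C; pin compound or DMSO; o/n 37C/5% CO2; fluorescence 405/460 nm; triamterene-equivalent units.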

A short description of test [9]: qHTS assay to test for compound auto fluorescence at 590 nm (red) in HEK293 cells (AID 720679). The gist of the method:
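Intensity at 540nm excitation and 590nm emission is reported as Rose Bengal sodium-equivalent autofluorescence. Measurements followed overnight exposure (37C, 5% CO2) of HEK293 cells, 2,000 per well, to 23 nL compound.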

The nature of test [10]: qHTS assay to test for compound auto fluorescence at 535 nm (green) in HEK293 cells (AID 720680).
The nature of test [11]: qHTS assay to test for compound auto fluorescence at 460 nm (blue) in HEK293 cell free culture (AID 720681). The procedure, abridged: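 Compounds were added to cell-free DMEM with 10% FBS and fluorescence read directly. The blue channel used 405 nm excitation and 460 nm emission, with triamterene as the reference fluorophore.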
Test [12] can be described thus: qHTS assay to test for compound auto fluorescence at 535 nm (green) in HEK293 cell free culture (AID 720682). The procedure, abridged:
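Steps: dispense DMEM/10% FBS into empty wells; pin in compound or DMSO; measure fluorescence at 485/535 nm. Values are fluorescein equivalents.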

The nature of test [13]: qHTS assay to test for compound auto fluorescence at 590 nm (red) in HEK293 cell free culture (AID 720683). The gist of the method:
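Cell-free wells of DMEM with 10% FBS received compound, and intrinsic fluorescence was read at excitation/emission 540/590 nm. Values expressed as equivalence to Rose Bengal sodium.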

A short description of test [14]: qHTS assay to test for compound auto fluorescence at 590 nm (red) in HepG2 cell free culture (AID 720684). The procedure, abridged: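 Compound was pinned into wells holding MEM with 10% FBS and no cells, and red fluorescence was read at Ex/Em 540/590 nm. Signal is expressed as auto fluorescence equivalency relative to Rose Bengal sodium.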
Test [15] in a line: qHTS assay to test for compound auto fluorescence at 535 nm (green) in HepG2 cell free culture (AID 720686).
The nature of test [16]: qHTS assay to test for compound auto fluorescence at 460 nm (blue) in HepG2 cells (AID 720687). The procedure, abridged: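 HepG2 cells in MEM with 10% FBS, attached overnight at 37 C, were exposed to compound or DMSO for 1 hr at 37 C, 5% CO2. Blue fluorescence was read at 405/460 nm, with triamterene as reference fluorophore.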
Test [17] has as its target Glucocorticoid receptor (Homo sapiens) (UniProt P04150). Kind of test: qHTS assay to identify small molecule agonists of the glucocorticoid receptor (GR) signaling pathway (AID 720691; active = well fitted activation curve with a large enough effect in the signal ratio in the repeat runs, not every such curve was filed as active; the % refers to the signal ratio). The gist of the method:
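Fluorescence intensity from LiveBLAzer B/G FRET substrate (2 h, room temperature) reports beta-lactamase expression driven by the glucocorticoid response element in GR-bla HeLa cells after 18 h compound exposure at 37 C.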

For test [18] the target is unchanged. In words: qHTS assay to identify small molecule antagonists of the glucocorticoid receptor (GR) signaling pathway (AID 720692; active = well fitted inhibition curve with a large enough effect in the signal ratio in the repeat runs, not every such curve was filed as active; the % refers to the signal ratio). The procedure, abridged:
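HeLa GR-bla cells; cmpd + dex 5 nM final, 18 h 37 C; LiveBLAzer B/G FRET substrate 2 h RT; fluorescence intensity read. Antagonist mode, qHTS.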

Test [19] in a line: qHTS assay to test for compound auto fluorescence at 460 nm (blue) in HepG2 cell free culture (AID 720685). The procedure, abridged:
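Compound (23 nL) or DMSO pinned into cell-free MEM with 10% FBS; blue fluorescence read at 405/460 nm excitation/emission, expressed as auto-fluorescence equivalency to triamterene.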

A short description of test [20]: qHTS assay for small molecule agonists of the p53 signaling pathway (AID 651631; calls by dose curve; also: nearly all actives have a fitted effect of over 15% in size). The procedure, abridged:
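HCT-116 p53RE-bla reporter line, 16 h compound treatment at 37 °C, then fluorescence after 2 h with B/G FRET substrate.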

This passage reports Potency results from PubChem BioAssay (Tox21).

Inconclusive results are not listed. The source made the active and inactive calls. Unless noted, calls follow the shape of the dose curve; as a rule, active = well fitted curve in the direction sought with a large enough effect in the repeat runs; inconclusive = weak or mixed curves; inactive = no such curve, though single readings can be large; an effect the other way counts as inactive or inconclusive.

Sequence of Glucocorticoid receptor (Homo sapiens) (P04150 whole entry, looked up): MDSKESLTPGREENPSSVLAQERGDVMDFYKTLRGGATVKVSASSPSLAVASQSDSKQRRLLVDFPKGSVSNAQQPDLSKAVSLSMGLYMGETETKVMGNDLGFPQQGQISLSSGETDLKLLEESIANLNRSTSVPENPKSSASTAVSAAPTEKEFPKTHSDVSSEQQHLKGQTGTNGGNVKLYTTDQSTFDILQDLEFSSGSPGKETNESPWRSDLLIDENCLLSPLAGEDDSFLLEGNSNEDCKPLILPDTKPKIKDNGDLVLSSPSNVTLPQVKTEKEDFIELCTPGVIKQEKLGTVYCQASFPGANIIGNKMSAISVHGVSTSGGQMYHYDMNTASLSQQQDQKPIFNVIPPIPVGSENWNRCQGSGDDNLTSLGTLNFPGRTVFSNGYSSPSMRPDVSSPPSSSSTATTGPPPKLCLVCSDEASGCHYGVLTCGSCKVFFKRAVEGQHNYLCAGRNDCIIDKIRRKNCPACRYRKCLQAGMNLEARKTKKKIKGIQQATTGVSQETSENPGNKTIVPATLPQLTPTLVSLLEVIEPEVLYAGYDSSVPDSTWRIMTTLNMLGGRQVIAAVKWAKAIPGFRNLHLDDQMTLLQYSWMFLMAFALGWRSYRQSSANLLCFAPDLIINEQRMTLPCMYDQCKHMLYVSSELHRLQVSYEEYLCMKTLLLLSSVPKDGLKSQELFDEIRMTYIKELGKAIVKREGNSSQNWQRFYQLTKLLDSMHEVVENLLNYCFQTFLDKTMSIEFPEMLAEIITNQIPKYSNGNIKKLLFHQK

With `Cc1ccc(C)cc1`, the Potency entry in test [1], in test [2], in test [3], in [4], in test [5] and in test [6] was “inactive” in each case. Besides, the Potency result in test [7], in [8], in test [9], in test [10], in [11] and in [12] was “inactive” each time. For the same compound, the Potency entry in test [13], in [14], in test [15], in test [16], in test [17] and in test [18] was “inactive” throughout.
As to `CCCCCc1ccc(Cl)cc1`, the Potency entry in test [1], in [2], in [3], in test [4], in test [5] and in [6] was “inactive” each time. Further, the Potency result in test [7], in test [8], in test [9], in test [10], in [11] and in test [12] was “inactive” each time. In addition, the Potency result in test [13], in test [14], in test [19], in test [15], in [16] and in test [17] was “inactive” each time. For the same compound, in test [18], the Potency entry is “inactive”.
For `CCN1C(=O)c2ccccc2C1Nc1ccc(OCCN2CCCCC2)cc1` (stereo unspecified), the Potency result in test [20], in test [2], in [3], in test [5], in test [6] and in [7] was “inactive” each time. In addition, the Potency result in [8], in test [9], in test [10], in [11], in test [12] and in test [13] was “inactive” throughout. The Potency entry in [14], in test [19], in test [15], in test [16], in test [17] and in test [18] was “inactive” throughout.
For `CCCCOC(=O)CC`, the Potency entry in test [1], in test [2], in test [3], in test [4], in test [5] and in [6] was “inactive” throughout. Further, the Potency result in [7], in test [8], in [9], in test [10], in [11] and in [12] was “inactive” throughout. Besides, the Potency entry in test [13], in [14], in test [19], in test [15], in test [16] and in test [17] was “inactive” throughout. The Potency entry in test [18] was “inactive”.
`CC[N+](CC)(CC)CCOc1ccc(/C=C/c2ccccc2)cc1`: the Potency result in test [1], in test [2], in test [3], in test [4], in test [5] and in [6] was “inactive” each time. The Potency entry in test [7], in test [8], in test [9], in [10], in test [11] and in test [12] was “inactive” throughout. Moreover, the Potency entry in [13], in test [14], in test [15], in [16], in test [17] and in [18] was “inactive” in each case.
For the compound `O=C(Nc1ccc2c(O)c(N=Nc3ccc(N=Nc4ccc(S(=O)(=O)O)cc4)cc3)c(S(=O)(=O)O)cc2c1)c1ccccc1`, the Potency entry in test [1], in test [2], in test [4], in test [6], in test [7] and in [8] was “inactive” each time. In addition, the Potency result in test [9], in test [10], in [11], in [12], in test [13] and in [14] was “inactive” in each case. Further, the Potency result in [19], in [15] and in test [16] was “inactive” in each case. The Potency in test [3] was 48.6 µM (active).
Regarding `CN(C)C(=O)COC(=O)Cc1ccc(OC(=O)c2ccc(N=C(N)N)cc2)cc1`, the Potency entry in [1], in [2], in test [3], in test [4], in test [5] and in test [6] was “inactive” throughout. Also, the Potency result in [7], in [9], in test [10], in test [11], in test [12] and in [13] was “inactive” throughout. Moreover, the Potency entry in [14], in test [19], in test [15], in test [16], in test [17] and in [18] was “inactive” throughout.
